Most compounds without a hit are left out; they make up all but 2.2% or so of the library.
PPC-1+TRAIL kill: compounds killing PPC-1 cancer cells with TRAIL present (potentiator screen, no TRAIL-free arm). PPC-1 cells + TRAIL, ATPLite viability luminescence. cell killing (% activity), % at 4 µM or 5 µM. hit rate 0.41% among 220,000;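 active = cell killing above 50% in the first pass at 4 µM, then a duplicate retest at 5 µM averaging 50% or more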;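 note: plate controls were cells with TRAIL plus DMSO for no effect and medium-only wells lacking cells for full effect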
HIF-2a block: inhibitors of HIF-2a. 786-0 RCC cells HIF-2a reporter, luciferase luminescence, overnight. inhibition, % at 18.8 µM. hit rate 0.72% among 360,000. AID 624352;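 active = inhibition of the luminescence signal of 40% or more relative to plate controls, in a single-dose primary screen at 18.75 µM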
KKLEB tox: reduces viability of KKLEB cystic fibrosis airway cells; KKLEB CF airway cells viability, ATPlite luminescence, overnight; hits give low values; cells stimulated with P. aeruginosa culture filtrate; activity change (cytotoxicity), % at 5 µM; hit rate 0.36% among 360,000;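 active = corrected activity change at or below -50% at 5 µM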
hiPSC survival: increases survival of single human iPS cells; hiPSC single-cell survival, ATPlite luminescence; 100% = ROCK inhibitor wells, 0% = DMSO; survival enhancement, % at 20 µM; hit rate 0.044% among 360,000; in the data active = survival enhancement above about 18%;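 note: cells exposed to compounds for 16 hours before the ATP read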
TRAIL sens C8: sensitizes caspase-8 expressing cells to TRAIL; AID 624354; hit rate 1% among 360,000; NB7+C8 cells + TRAIL, ATPlite viability luminescence; inhibition (viability loss, TRAIL sensitization), % at 10 µM;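 active = compounds causing at least 50% loss of cell viability in the single-dose screen, relative to plate controls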
CF NFkB inh: blocks PAF-induced NF-kB reporter in cystic fibrosis cells; KKLEB NF-kB-GFP reporter, GFP fluorescence overnight; inhibition, % at 5 µM; hit rate 0.86% among 360,000; AID 588850;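 active = at least 50% inhibition at 5 µM, scaled per plate between neutral and stimulator controls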;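 note: PAF is a Pseudomonas aeruginosa culture filtrate used as stimulus; plate controls were PAF-stimulated DMSO wells for no effect and unstimulated DMSO wells for full effect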
Mdm2-MdmX confirm: Mdm2/MdmX (human) interaction inhibition, confirmed | SaOS-2 split-luciferase Mdm2/MdmX complementation, luminescence | hit rate 99% among 740 | inhibition, % at 8 µM | shares compounds with HIF-2a block;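 active = mean inhibition of the luminescence signal across two replicates at or above 26 percent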
Target sequence (O15151 whole entry, looked up): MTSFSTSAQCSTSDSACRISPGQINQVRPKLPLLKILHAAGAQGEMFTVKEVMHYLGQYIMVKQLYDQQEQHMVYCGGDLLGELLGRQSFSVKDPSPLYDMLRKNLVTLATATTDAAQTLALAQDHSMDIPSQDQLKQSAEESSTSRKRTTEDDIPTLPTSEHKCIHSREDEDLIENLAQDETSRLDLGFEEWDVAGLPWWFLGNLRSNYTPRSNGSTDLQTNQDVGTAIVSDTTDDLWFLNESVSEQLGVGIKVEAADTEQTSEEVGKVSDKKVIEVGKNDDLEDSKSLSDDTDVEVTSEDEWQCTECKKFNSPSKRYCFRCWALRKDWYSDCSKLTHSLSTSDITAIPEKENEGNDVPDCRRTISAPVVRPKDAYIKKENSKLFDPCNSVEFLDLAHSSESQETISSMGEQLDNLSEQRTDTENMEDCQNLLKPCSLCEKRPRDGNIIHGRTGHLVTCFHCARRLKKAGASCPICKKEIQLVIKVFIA
Target sequence (Q00987 whole entry, looked up): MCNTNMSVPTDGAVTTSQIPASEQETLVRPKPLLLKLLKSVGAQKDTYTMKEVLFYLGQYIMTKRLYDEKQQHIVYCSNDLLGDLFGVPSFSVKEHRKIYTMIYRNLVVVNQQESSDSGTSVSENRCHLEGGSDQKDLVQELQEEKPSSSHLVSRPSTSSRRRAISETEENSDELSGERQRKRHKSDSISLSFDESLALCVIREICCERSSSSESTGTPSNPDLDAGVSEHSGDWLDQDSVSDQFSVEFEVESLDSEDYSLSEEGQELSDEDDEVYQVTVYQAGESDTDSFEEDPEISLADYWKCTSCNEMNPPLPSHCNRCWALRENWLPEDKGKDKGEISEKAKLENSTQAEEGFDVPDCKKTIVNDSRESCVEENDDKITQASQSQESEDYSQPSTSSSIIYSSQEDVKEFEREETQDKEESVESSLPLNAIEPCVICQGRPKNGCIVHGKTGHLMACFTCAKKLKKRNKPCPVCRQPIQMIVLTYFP
HIF-2a inh conf: HIF-2a inhibition, single concentration confirmation; 786-0 RCC cells, HIF-2a luciferase reporter luminescence, overnight; hit rate 56% among 1,800; inhibition, % at 18.8 µM; shares compounds with HIF-2a block;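 active = mean inhibition across four replicates of at least 40 percent at the single tested concentration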
HIF-1a counter: HIF-1a inhibition counter-screen for HIF-2a hits; shares compounds with HIF-2a block; MiaPaCa-2 HIF-1a luciferase reporter, desferoxamine, overnight; inhibition, % at 18.8 µM; hit rate 72% among 1,800;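 active = mean inhibition of the reporter signal across four replicates at the single tested dose of 50% or more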
* = called active by the depositor.

Cc1noc(C)c1COC(=O)c1csc2c1CCCC2 was read as HIF-2a block -10, KKLEB tox -3, hiPSC survival 0, TRAIL sens C8 4 and CF NFkB inh -14.
Screening COc1ccc(Cl)cc1C(=O)O/N=C(\N)c1ccc(Cl)cc1 returned PPC-1+TRAIL kill 2, HIF-2a block -114, KKLEB tox 7, hiPSC survival 2, TRAIL sens C8 5 and CF NFkB inh -4.
Screening COc1ccc(C(=O)/C=C/C(=O)N(CC(=O)NC2CCCCC2)CC2CCCO2)c(O)c1 (configuration not stated) returned PPC-1+TRAIL kill -6, HIF-2a block 94*, KKLEB tox -17, hiPSC survival -2, TRAIL sens C8 12, CF NFkB inh 48, HIF-2a inh conf 99* and HIF-1a counter 107*.
For COc1cc(/C=C/C(=O)c2ccc3c(c2)OCCO3)cc(OC)c1OC the results were HIF-2a block 56*, KKLEB tox -12, hiPSC survival 1, TRAIL sens C8 19, CF NFkB inh 33, HIF-2a inh conf 48* and HIF-1a counter 101*.
For O=C(c1ccccc1)c1ccc(CN2C(=O)c3ccccc3C2=O)o1 the results were PPC-1+TRAIL kill -5, HIF-2a block -5, KKLEB tox 3, hiPSC survival 0, TRAIL sens C8 -19 and CF NFkB inh 12.
`C=CCn1c(C)cc(C(=O)COc2ccc(C)nc2[N+](=O)[O-])c1C` gave PPC-1+TRAIL kill 12, HIF-2a block 68*, KKLEB tox 2, hiPSC survival 0, TRAIL sens C8 9, CF NFkB inh 14, HIF-2a inh conf 68* and HIF-1a counter 89*.
CCC(Cc1ccccc1)NC(=O)c1ccc2nc(N3CCOCC3)sc2c1 (configuration not stated) was read as HIF-2a block 4, KKLEB tox -2, hiPSC survival 1, TRAIL sens C8 -4 and CF NFkB inh 21.
`CC1C/C(=C/c2ccccn2)C(=O)/C(=C/c2ccccn2)C1` (configuration not stated) gave PPC-1+TRAIL kill 23, HIF-2a block 94*, KKLEB tox -62*, hiPSC survival 4, TRAIL sens C8 -61, CF NFkB inh 86* and Mdm2-MdmX confirm 103*.
C#CCN(C[C@@H]1[C@@H](OC(=O)NCCCCCC)[C@@H](OC(=O)NCCCCCC)Cn2c(=O)ccc(=O)n21)S(=O)(=O)c1ccc(C)cc1 was read as HIF-2a block 95*, KKLEB tox -89*, hiPSC survival 5, TRAIL sens C8 89*, CF NFkB inh 87*, HIF-2a inh conf 91* and HIF-1a counter 107*.
`O=C(Nc1ccc(OCc2ccccc2Cl)cc1)c1cccnc1` gave HIF-2a block 48*, KKLEB tox -3, hiPSC survival 0, TRAIL sens C8 -6, CF NFkB inh 7, HIF-2a inh conf 83* and HIF-1a counter 89*.
`COc1ccc(OCc2cccc(C(=O)Nc3cc(C)on3)c2)cc1` gave PPC-1+TRAIL kill 21, HIF-2a block 66*, KKLEB tox 12, hiPSC survival -2, TRAIL sens C8 12, CF NFkB inh -29, HIF-2a inh conf 68* and HIF-1a counter -47.
Screening CC(C(=O)Nc1ccc(Cl)cc1Cl)N1C(=O)NC2(CCCC2)C1=O (configuration not stated) returned HIF-2a block 6, KKLEB tox -2, hiPSC survival 0, TRAIL sens C8 -11 and CF NFkB inh -4.
For COc1cccc(/C=N/Nc2ncccc2[N+](=O)[O-])c1OC the results were PPC-1+TRAIL kill 24, HIF-2a block 51*, KKLEB tox -6, hiPSC survival 0, TRAIL sens C8 10, CF NFkB inh 3, HIF-2a inh conf 74* and HIF-1a counter 31.
C=CCN1C(=O)N/C(=C/c2ccc(C)o2)C1=O was read as PPC-1+TRAIL kill -17, HIF-2a block 40*, KKLEB tox 1, hiPSC survival -2, TRAIL sens C8 -5, CF NFkB inh -9, HIF-2a inh conf -33 and HIF-1a counter -13.
For Cc1ccc(S(=O)(=O)NN=C2CCc3ccccc32)cc1 the results were HIF-2a block -14, KKLEB tox 6, hiPSC survival -2, TRAIL sens C8 -1 and CF NFkB inh 11.
Screening CCn1c(C)cc(C(=O)COC(=O)c2ccccc2[N+](=O)[O-])c1C returned HIF-2a block 82*, KKLEB tox -67*, hiPSC survival 0, TRAIL sens C8 93*, CF NFkB inh 5, Mdm2-MdmX confirm 98*, HIF-2a inh conf 87* and HIF-1a counter 87*.
`O=C(OCn1ncc(Cl)c(Cl)c1=O)c1cccc(C(F)(F)F)c1` gave PPC-1+TRAIL kill 33, HIF-2a block 93*, KKLEB tox -38, hiPSC survival 75*, TRAIL sens C8 94*, CF NFkB inh 78*, Mdm2-MdmX confirm 103*, HIF-2a inh conf 97* and HIF-1a counter 105*.
CC(N)=Nc1ccc([N+](=O)[O-])cc1 was read as PPC-1+TRAIL kill 4, HIF-2a block 12, KKLEB tox 1, hiPSC survival 0, TRAIL sens C8 -9 and CF NFkB inh 15.
`c1ccc(CN2CCC(Nc3nc(-c4cccnc4)nc4ccccc34)CC2)cc1` gave PPC-1+TRAIL kill 25, HIF-2a block 42*, KKLEB tox -38, hiPSC survival -1, TRAIL sens C8 -1, CF NFkB inh -6, HIF-2a inh conf 21 and HIF-1a counter 79*.
For COc1cc(C(=O)NCC(=O)NCCN2C(=O)S/C(=C\c3ccccc3Cl)C2=O)cc(OC)c1OC the results were HIF-2a block -46, KKLEB tox -3, hiPSC survival 0, TRAIL sens C8 -13 and CF NFkB inh -19.
Screening CCOc1ccc(S(=O)(=O)N(CC)CC(=O)NCc2cccnc2)cc1C returned HIF-2a block 11, KKLEB tox 5, hiPSC survival -1, TRAIL sens C8 19 and CF NFkB inh 3.
Cn1cnc([N+](=O)[O-])c1S(=O)(=O)Oc1ccc(Cl)cc1 was read as HIF-2a block 81*, KKLEB tox -98*, hiPSC survival -4, TRAIL sens C8 19, CF NFkB inh 94*, HIF-2a inh conf 30 and HIF-1a counter 26.
`Cc1ccc(CN2C(=O)CSC2c2ccccc2F)cc1` (configuration not stated) gave HIF-2a block 19, KKLEB tox -10, hiPSC survival 0, TRAIL sens C8 16 and CF NFkB inh -2.

Compound activity deposited in PubChem by Sanford-Burnham Center for Chemical Genomics.
